Assay results from PubChem BioAssay.
Values without a mark were called inactive. No rule for the calls is given here.

These compounds were tested against Pantothenate synthetase (Mycobacterium tuberculosis (strain ATCC 25618 / H37Rv)) (UniProt P9WIL5) (assay: Coupled enzyme confirmation of inhibitors against recombinant Mtb PanC (AID 375;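 also: 0% = full reaction with vehicle and 100% = no enzyme background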)). Settings: coupled enzyme assay; at 10 µM, active compounds read high.
Sequence of Pantothenate synthetase (Mycobacterium tuberculosis (strain ATCC 25618 / H37Rv)) (P9WIL5 whole entry, looked up): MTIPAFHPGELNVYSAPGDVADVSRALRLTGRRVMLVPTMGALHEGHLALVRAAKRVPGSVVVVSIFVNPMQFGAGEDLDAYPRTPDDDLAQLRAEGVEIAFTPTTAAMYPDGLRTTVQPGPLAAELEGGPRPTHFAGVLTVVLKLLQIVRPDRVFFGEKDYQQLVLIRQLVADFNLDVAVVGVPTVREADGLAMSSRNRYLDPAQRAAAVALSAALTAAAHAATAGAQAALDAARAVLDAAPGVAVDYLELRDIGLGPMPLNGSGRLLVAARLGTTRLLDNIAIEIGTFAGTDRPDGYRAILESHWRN

Compound | inhibition
COc1ccc(CCNC(=O)CC2COc3ccccc3O2)cc1OC (stereo not given) | 0%
CN1C(=S)SC(C)(NO)C1(C)C (stereo not given) | 0%
CCC(=O)N1CCNC(=O)C1CC(=O)Nc1ccc(C)c(Cl)c1 (stereo not given) | 0%
COCCOC(=O)C1=C(C)OC(N)=C(C#N)C1c1ccc2c(c1)OCO2 (stereo not given) | 0%
Cc1cccc(NC(=O)CC(C)(C)C)c1 | 0%
C=CCn1c(SCC(=O)C(C)(C)C)nnc1-c1ccccn1 | 3%
CCCC(=O)n1nc(-c2ccc(OC)cc2)nc1N | 2%
CCSc1nnc(-c2cccs2)o1 | 0%
COc1ccc(C2=NO[C@@H]3C(=O)N(c4ccc5c(c4)OCCO5)C(=O)[C@H]23)cc1OC | 3%
CCOC(=O)c1ccccc1NC(=O)c1cc2sccc2n1C | 2%
O=C(CN(c1ccccc1)S(=O)(=O)c1ccccc1)N1CCN(Cc2ccc3c(c2)OCO3)CC1 | 0%
O=C(NCc1cccs1)C(Cc1ccccc1)n1cccc1 (stereo not given) | 0%
CN1CCN(c2ncnc3c2cnn3-c2ccc(Cl)cc2)CC1 | 1%
OC(CCCN1CCC(O)(c2ccc(Cl)cc2)CC1)c1ccc(F)cc1 (stereo not given) | 5%
COc1ccc(N2CCN(c3ccc(N)cc3C#N)CC2)cc1 | 7%
O=C(NC1CC2CCC1C2)C1COc2ccccc2O1 (stereo not given) | 0%
COc1ccc(C(=O)Nc2nc(C)c(C(=O)N(C)C)s2)cc1OC | 0%
COc1ccc(NC(=O)CSc2nnc(Cc3cccn3C)n2-c2ccc(F)cc2)cc1OC | 0%
COc1ccc(CC(=O)Nc2ccc(-c3nnc(-c4ccc(C)cc4)o3)cc2)cc1 | 4%
COc1ccc(Cn2c(=O)[nH]c3cc(C(=O)NCCCN4CCCC4)ccc3c2=O)cc1 | 5%

Compound | inhibition
Cc1c(C(=O)NCc2ccoc2)oc2ccc3c(c12)C(=O)CC(C)(C)O3 | 2%
COC(=O)C1=C(C)Nc2nnnn2C1c1cccs1 (stereo not given) | 8%
O=C(c1cccs1)N1CCc2ccccc21 | 0%
CC1(C)CC(=O)C(C=Nc2ccc3c(c2)OCO3)=C(O)C1 | 7%
CCCCn1c(CN2CCN(c3cccc(Cl)c3)CC2)nc2c1c(=O)n(C)c(=O)n2C | 6%
CN(C(=O)c1ccco1)c1nnc(C23CC4CC(CC(C4)C2)C3)s1 | 0%
COc1cc2c(cc1OC)-c1nnc(-c3cccs3)n1C(C)(C)C2 | 0%
Cc1ccc(S(=O)(=O)NCCNC(=O)c2ccccc2)cc1 | 4%
CC1CCN(C(=S)c2ccccc2O)CC1 | 0%
CCN(c1ccc2c(c1)OCO2)S(=O)(=O)c1cc(Br)cc2c1N(C(=O)C1CC1)CC2 | 0%
COc1ccc(C2/C(=C(/O)c3ccc(OC(C)C)cc3)C(=O)C(=O)N2CCCN2CCOCC2)cc1 (stereo not given) | 0%
CC1CN(c2ccc(Oc3ccccc3)cc2)c2nc3c(c(=O)n(CC(N)=O)c(=O)n3C)n2C1 (stereo not given) | 3%
O=C(CN(Cc1ccco1)C(=O)CNS(=O)(=O)c1ccc(F)cc1)NCCc1ccccc1 | 3%
CN(C)CCOC(c1ccccc1)c1ccccc1 (tested in a mixture with another compound) | 0%
Nc1nonc1-c1noc(-c2ccccc2Br)n1 | 0%
CCN(CC)C(=O)COc1ccc2oc(C)c(C(=O)OC(C)C)c2c1 | 4%
O=C(Nc1ccc(NC(=O)C2CC2)cn1)c1ccccc1Cl | 0%
CC(c1ccco1)N(Cc1ccco1)C(=O)Nc1ccccc1 (stereo not given) | 0%
COc1ccc(Cl)cc1C(=O)NCCc1ccc(S(=O)(=O)NC(=O)NC2CCCCC2)cc1 | 0%
CN(C1CCCCC1)S(=O)(=O)c1ccc(S(=O)(=O)N2CCCC2)cc1 | 0%
